Measured values published in publication PMC13494018.
Values without a mark were called inactive. How the calls were made is not given here.

B1: d8r1_design_ppi_286_dldesign_0_cycle1_af2pred (protein)
chain: SNEEKAEDLRFMARAVLGVGATASAAETAAFLNDVAAAAARLDPEAGAAVAAIGAAAAASGDAKAAAKAAAAVLEAAAEEFL
B2: d8r1_design_ppi_1425_dldesign_0_cycle0_af2pred (protein)
chain: STESREKALKAISEKSKAKAKKLAAEDPAKGLALAKNAAKSFKDWAKADPETKETAEAQAKEHEALAKEIAAAA
B3: d8r1_design_ppi_1324_dldesign_0_cycle1_af2pred (protein)
chain: AAAKLAALKKEIKALIGAAAAYQIAKDSSKLDEYVAKANKLIALADKDPVAAAKETAKLAEEAGDEETAKKAKEAAKEAKKL
B4: d6r1_design_ppi_1043_dldesign_0_cycle1_af2pred (protein)
chain: AQASIQRGAQAANALMAAAAGYYAKKYKGPLGEKAKAAADQAAALAAQSAANPATAQANAQQASALLDELLKEVKAYEE
B5: d8r1_design_ppi_1470_dldesign_0_cycle1_af2pred (protein)
chain: DAAAQAATALQGAKNALAAADLLEAEGTKGALLAAGSLYIAAGEQLATAYTLLGKPEEGKAVAAELNAKGKALLAAA
B6: d6r1_design_ppi_1068_dldesign_0_cycle1_af2pred (protein)
chain: APAVLLAQAQKSAELALKALELGYNEAAVLFLQAASYFFAGAVNPATAATYAAKGVELIEKGLALLKAAS
B7: d8r1_design_ppi_310_dldesign_0_cycle0_af2pred (protein)
chain: SRARALASIAALAELAAELAEENPASGAQLGKVVASALAALGLTDEAARVAAASPADLKAVMREVAAAARAAAAALA
B8: d6r1_design_ppi_911_dldesign_0_cycle1_af2pred (protein)
chain: GAAERTGRALANTAVAFAKSGSEEEAVAFATQMAEQIAALPGAEAAVARMAEELAKVLSPEAAAKVREAAAAILAKAAA
B9: d8r1_design_ppi_139_dldesign_0_cycle1_af2pred (protein)
chain: AKLIEELKKEAKAVKELAKKGAPAEELDAAVKKLGEAMTKLAKAMATMSPEEKAKARAALAEAAKAAIEAGEVAEKLRAA
B10: d6r1_design_ppi_1088_dldesign_0_cycle1_af2pred (protein)
chain: GQAGTAKALINMARIGAKLGEEAYEVLKTIFETLANMIADPAWAEGGRAAREAIYAITMEIDPELAKRVLEEVE
B11: d6r1_design_ppi_1028_dldesign_0_cycle0_af2pred (protein)
chain: AAAIAATKAELAKGKALLAKAKAAPAAAWNEALAAELRAAANALNRAATALLAAGGDTALAVEATETAVELLKAAGEINRA
B12: d6r1_design_ppi_1033_dldesign_0_cycle1_af2pred (protein)
chain: AAEEEAKNAQVRQLAAQAFSYNLLADAAKQLAAAKGPEYEAKAKEYQAKAAAYKAEAEALNPEVFAAALAEVQAKYDAAL
B13: d6r1_design_ppi_1146_dldesign_0_cycle1_af2pred (protein)
chain: AEEEAAKLKAQADGLDTIATALIEQAKTGDAAVARGAAAAAVSLAKKAAELYKRAAKLAGDEKFGKEQAKKQKAKAKEAKEVAEKKAA
B14: d8r1_design_ppi_536_dldesign_0_cycle1_af2pred (protein)
chain: NKDKEIAELLLKLAEAAKEDPEKALKIAEEIEKLGNKEFGGALKTLLELAVAEKGKAGENAKAAAIVLSTSRAEDLLAK
B15: d8r1_design_ppi_869_dldesign_0_cycle1_af2pred (protein)
chain: SEEAQAAVRFARNLLEVARLRAEEDPARGRAIAANLEVAARTLAEKHAGLPEAEELRRLAAEAAALAAELA
B16: d8r1_design_ppi_509_dldesign_0_cycle0_af2pred (protein)
chain: SDEKWAAAAAHMGAAQKAADAAVAAAAAGNTAAAKAAQAEAAAHYDKAAEEAKEYSPEAGAAMKSTREATVALINAKL
B17: d8r1_design_ppi_134_dldesign_0_cycle1_af2pred (protein)
chain: AAAEAAREAVRAAAAAAREAAAKMSPSKAKAVESIVERTTRVADELIAAGDYRTAVRAAASAEAAAKTLLEVDK
B18: d6r1_design_ppi_1013_dldesign_0_cycle0_af2pred (protein)
chain: SAEVQALLEEARRHIARAQKLLVAGNKEEALKEAEEAKKLAEEAKKLAADDPELAKSAEGLIKLAEAVIESAKA
B19: d6r1_design_ppi_1117_dldesign_0_cycle0_af2pred (protein)
chain: SQQQTQQAQQQAQATIAQTQAARDELKKLAADPEARAAAESAAQQLAVAQDLNASGTLVGAQAALAMAQQALAVATATLAKAKAA
B20: d8r1_design_ppi_869_dldesign_0_cycle0_af2pred (protein)
chain: SEDAQSAVRFAQNTLETAKRKAAEDPARGRQIAANLATAAATAAAKFAGLPEAATLKALQAQAAALAAALA
B21: d8r1_design_ppi_509_dldesign_0_cycle1_af2pred (protein)
chain: KDEHFDKMVEYLKKAQEAYNKAVAAAKAGDADAAKAALAKAQEYYDKAIKEAEKYSPEAGAAMKSTKEKSVAIANAAL
B22: d8r1_design_ppi_1339_dldesign_0_cycle1_af2pred (protein)
chain: AEAWLAEIREIVSRAVEAAQAGDVETLEAAVEEARALAERAPPEVRPAAENAAAFNQLLLELTKERLAEKA
B23: d6r1_design_ppi_1056_dldesign_0_cycle0_af2pred (protein)
chain: AAAAAAAAQAETDALADEARELAAKAAEKIDPEKGALLKELTDYYAAKARSGTDEAGRTGLRALLSAARNIVS
B24: d8r1_design_ppi_1318_dldesign_0_cycle1_af2pred (protein)
chain: SAAAAAAARGEAAVASLTATGAAIVAAAKKDPSEAASMVRAVKNLGQAYANRVPPEYAAKVLAVAATYAAQIAAIM
B25: d8r1_design_ppi_1356_dldesign_0_cycle1_af2pred (protein)
chain: DPELIARTALSAAVMLEKGVAGTPEAALNAADGSALLLESKAESFGSEELKELAKKAKEAAKKIKADPEAGKKALREVAEELKKLAE
B26: d8r1_design_ppi_1265_dldesign_0_cycle1_af2pred (protein)
chain: SENEEAAKALTRAAEAAARYLAEKYGELAKEAAKLIAKAAEADAETAVKYLEEAVKLLDEAGKKTGATKETDALKAMAEKAAELKKA
B27: d6r1_design_ppi_1153_dldesign_0_cycle0_af2pred (protein)
chain: TEAAAALLRKTIAALERRVERAPEMSLEEAKALAESAKVLLEAGKAVPEVAAAAEELYKRAEEVAKKKAEEAAA
B28: d6r1_design_ppi_1193_dldesign_0_cycle0_af2pred (protein)
chain: EEERQQLLAEAEALFARANALLPAAAAAGSEATALVVESLEYASKAARLAREGGDLEEAQKLLEKAKKYLAEAEKLIAA
B29: d8r1_design_ppi_671_dldesign_0_cycle1_af2pred (protein)
chain: AESYRAAAAAIAQAAADNPAGAADAAAALVAMAKMSSPEKAAAIAEGVEAVAEGAPADVRALLLAAAAEIKAIV
B30: d8r1_design_ppi_1447_dldesign_0_cycle1_af2pred (protein)
chain: SEAEDIASFARMATTAAASAAKKDIASAKTLMDAVAKLPGAAAHVTAAGNAAIAAAATVDPARAAELAAYLAARLAAL
B31: d8r1_design_ppi_530_dldesign_0_cycle0_af2pred (protein)
chain: AAALAAALAAAAEAAAAAEAEAVAAAVSETVAAAARAAIKSFESGANKELAKQAMAAASAAGAAMKAGDTAAAQQYAAQTQALVAQIA
B32: d8r1_design_ppi_167_dldesign_0_cycle1_af2pred (protein)
chain: SKEERYKKAAEWLAETSKKAIALRKANPAVAPLAIKMHGAAAHAAAALVAGDEEKAEEYKKKSEEYLKEAEAAIA
B33: d6r1_design_ppi_1169_dldesign_0_cycle1_af2pred (protein)
chain: ELEEEVERAVEEAREAAERAREAGKANPALAPQLEAVVRFLETAAEYARESGEEGTEALKEAVEAARGMAEAALAA
B34: d6r1_design_ppi_1061_dldesign_0_cycle1_af2pred (protein)
chain: AAAALAAAAAIAATLLAAGKAGDAATAAAALYGAALVLALADPAYAEVYDAVARAVSPAARAAGGAAAIALLAAAQA
B35: d6r1_design_ppi_1068_dldesign_0_cycle0_af2pred (protein)
chain: MAAELTAKAQEAVERAAAAEAAGLKEAATLYLKAAAYYHAGAVNPATAAENAAKGEEYLAQAEALEKAAA
B36: d6r1_design_ppi_973_dldesign_0_cycle1_af2pred (protein)
chain: EQKKAAEEAAKAIKEAAKKAKELGDEATANGLQAIATALKNAVEAGDYKAAAELAKIGAAQAATLPELAPLAKKIEKLAKKIEE
B37: d6r1_design_ppi_1193_dldesign_0_cycle1_af2pred (protein)
chain: MEELKKLKEEAEKLFQKARDIMPQAVKAGNEAVSKVVEAQKYATEAAKLAKEGGDLEEAKKKYEKAKKYYEEALKLIAA
B38: d6r1_design_ppi_1105_dldesign_0_cycle1_af2pred (protein)
chain: AEKERLKEAAKRSAEKARELAKAGYALGAKAAILAAVRAAKEAGDAELVKEVLEVAKEAAKHPEVKPALEEAKKALEEVKK
B39: d8r1_design_ppi_1425_dldesign_0_cycle1_af2pred (protein)
chain: SVEERKKRAEAIAKRSRAVARALAAADPARGIALAESAAVSFEKWAELYPEIKEFAEALAAEHRALAAEIRAAA

What was measured:
[1] = target: PDL1, Q9NZQ7
[2] = target: CD276, Q5ZPR3
CD276, Q5ZPR3, sequence (Q5ZPR3 whole entry): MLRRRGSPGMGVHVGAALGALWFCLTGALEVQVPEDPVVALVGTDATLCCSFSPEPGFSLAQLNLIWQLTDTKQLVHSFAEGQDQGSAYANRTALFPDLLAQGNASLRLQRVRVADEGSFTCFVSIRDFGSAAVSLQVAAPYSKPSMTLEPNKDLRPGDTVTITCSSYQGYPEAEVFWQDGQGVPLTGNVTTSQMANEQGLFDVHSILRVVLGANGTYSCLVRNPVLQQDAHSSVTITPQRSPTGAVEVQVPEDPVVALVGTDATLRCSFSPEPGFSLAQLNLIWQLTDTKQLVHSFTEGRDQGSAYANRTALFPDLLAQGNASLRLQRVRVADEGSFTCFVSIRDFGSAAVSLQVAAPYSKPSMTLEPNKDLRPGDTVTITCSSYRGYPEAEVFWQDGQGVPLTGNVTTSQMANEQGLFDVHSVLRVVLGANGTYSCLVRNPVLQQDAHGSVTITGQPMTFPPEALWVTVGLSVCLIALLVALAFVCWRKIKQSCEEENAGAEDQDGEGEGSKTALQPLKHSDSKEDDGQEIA

PDL1, Q9NZQ7, sequence (Q9NZQ7 whole entry): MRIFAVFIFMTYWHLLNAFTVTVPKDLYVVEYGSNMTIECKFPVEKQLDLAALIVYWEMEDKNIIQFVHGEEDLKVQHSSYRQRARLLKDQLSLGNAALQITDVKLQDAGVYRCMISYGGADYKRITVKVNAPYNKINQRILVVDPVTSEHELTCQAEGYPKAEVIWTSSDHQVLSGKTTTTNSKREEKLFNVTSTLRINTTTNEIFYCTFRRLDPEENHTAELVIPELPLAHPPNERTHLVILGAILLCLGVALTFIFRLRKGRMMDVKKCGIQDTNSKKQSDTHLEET

Binder	binding in a display sort [1]	binding in a display sort [2]
B1	binds (active)	
B2	not found	
B3	not found	
B4		not found
B5	not found	
B6		not found
B7	not found	
B8		not found
B9	not found	
B10		not found
B11		binds (active)
B12		not found
B13		not found
B14	not found	
B15	binds (active)	
B16	not found	
B17	binds (active)	
B18		not found
B19		not found
B20	not found	

Binder	binding in a display sort [1]	binding in a display sort [2]
B21	not found	
B22	binds (active)	
B23		not found
B24	binds (active)	
B25	not found	
B26	binds (active)	
B27		not found
B28		not found
B29	not found	
B30	not found	
B31	not found	
B32	not found	
B33		not found
B34		not found
B35		not found
B36		not found
B37		not found
B38		not found
B39	not found	
